# “And” between values parts separate entries of the source, which are not always exact repeats. Equal entries are not always repeated. The source made the active and inactive calls. Cut-off read from the data, not from the text of the source, unless noted: active = inhibition above about 80%; inactive = the rest.
# Tests used:
# [1] = LFS_MB_P medulloblastoma growth inhibition, cell-based, chromothripsis tumors, cisplatin or BGB combos (AID 1671449); conditions: LFS_MB_P medulloblastoma cells;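 note: cells exposed for 96 hours; 0% = vehicle DMSO and 100% = killing by high DMSO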
# [2] = HDN33 neuroblastoma growth inhibition, cell-based, chromothripsis tumors, cisplatin or BGB combos (AID 1671450); conditions: HDN33 neuroblastoma cells, stronger effect = higher value;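 note: cells exposed to compound for four days; 0% = vehicle DMSO and 100% = cell killing by high DMSO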
# [3] = ICB984 medulloblastoma cell growth inhibition, synergistic combos for chromothripsis tumors, cisplatin or BGB combos (AID 1671451; call rule not given here;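 note: cells exposed for 96 hours before readout; 0% = vehicle DMSO and 100% = killing by high DMSO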); conditions: ICB984 medulloblastoma cells, drug combinations, stronger effect = higher value
# [4] = LFS_MB_1R medulloblastoma cell growth inhibition, synergistic combos for chromothripsis tumors, cisplatin or BGB combos (AID 1671452); conditions: LFS_MB_1R medulloblastoma cells, stronger effect = higher value;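 note: cells exposed for 96 hours before readout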
# [5] = HTB85 osteosarcoma cell growth inhibition, synergistic combos for chromothripsis tumors, BGB or cisplatin IC20 combos (AID 1671453); conditions: HTB85 osteosarcoma cells, drug combinations, stronger effect = higher value;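 note: cells exposed for 96 hours before readout; 0% = vehicle DMSO and 100% = high DMSO killing control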
# [6] = CRL2098 osteosarcoma cell growth inhibition, synergistic combos for chromothripsis tumors, BGB or cisplatin IC20 combos (AID 1671454); conditions: CRL2098 osteosarcoma cells, drug combinations, stronger effect = higher value;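 note: cells exposed for 96 h before readout; 0% = vehicle DMSO and 100% = killing by high DMSO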
# [7] = HD-MB03 medulloblastoma cell growth inhibition, synergistic combos for chromothripsis tumors, BGB or cisplatin IC20 combos (AID 1671455; in the data active = inhibition above about 83%;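 note: 0% = vehicle DMSO and 100% = high DMSO as cytotoxic control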); conditions: HD-MB03 medulloblastoma cells, stronger effect = higher value
# [8] = UWB1.289 ovarian carcinoma cell growth inhibition, synergistic combos for chromothripsis tumors, BGB or cisplatin combos (AID 1671456); conditions: UWB1.289 ovarian carcinoma cells, stronger effect = higher value;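 note: cells exposed to compound for four days; 0% = vehicle DMSO and 100% = killing by high DMSO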
# [9] = LFS_MB_2R medulloblastoma cell growth inhibition, synergistic combos for chromothripsis tumors, cisplatin combos (AID 1671457); conditions: LFS_MB_2R medulloblastoma cells, stronger effect = higher value;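 note: cells exposed to compound for four days before readout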
# [10] = MDA-MB-436 breast carcinoma cell growth inhibition, synergistic combos for chromothripsis tumors, BGB or cisplatin combos (AID 1671458; call rule not given here;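 note: cells exposed for 96 hours; 0% = vehicle DMSO and 100% = killing by high DMSO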); conditions: MDA-MB-436 breast carcinoma growth inhibition, drug combinations, stronger effect = higher value
# [11] = UWB1.289_BRCA1 ovarian cancer growth, cell-based, BGB or cisplatin combinations (AID 1671459); conditions: UWB1.289 BRCA1 ovarian carcinoma, drug combinations, stronger effect = higher value
# [12] = human astrocyte viability loss, single and combined drugs, cytotoxicity control for chromothriptic childhood tumor combination screen, cell-based, BGB or cisplatin IC20 combos (AID 1671460); conditions: Human astrocytes, drug combinations, stronger effect = higher value;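 note: cells exposed to compounds for 96 hours before viability readout; 0% = vehicle and 100% = killing control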
# [13] = growth inhibition of BT084 medulloblastoma cells, cell-based, ICGC_MB145, cisplatin and BGB IC40 combos (AID 1671461); conditions: drug combinations, stronger effect = higher value;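 note: cells exposed to drugs for 96 hours; 0% = vehicle DMSO and 100% = high DMSO full killing control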
# [14] = growth inhibition of RCMB18 medulloblastoma cells, cell-based, cisplatin and BGB IC40 combos (AID 1671462); conditions: stronger effect = higher value;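 note: cells exposed to compound for four days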
# [15] = growth inhibition of CRL1545 osteosarcoma cells, cell-based, cisplatin and BGB IC20 combos (AID 1671464); conditions: stronger effect = higher value;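 note: cells exposed to compound for 96 hours before readout; 0% = vehicle DMSO and 100% = high DMSO killing control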
# [16] = at 0.5 µM, stronger effect = higher value
# [17] = measured here: combination with BGB IC20, at 0.005 µM
# [18] = measured here: combination with BGB IC40, at 0.005 µM
# [19] = measured here: combination with BGB IC40, at 0.05 µM
# [20] = measured here: combination with cisplatin, at 0.5 µM, stronger effect = higher value
# [21] = measured here: combination with cisplatin, at 5 µM, stronger effect = higher value
# [22] = measured here: with BGB IC20 combination, at 0.5 µM
# [23] = measured here: with cisplatin IC20 combination, at 0.5 µM
# [24] = measured here: 5 uM single agent, at 5 µM
# [25] = measured here: combination with cisplatin, at 0.5 µM
# [26] = measured here: combination with cisplatin, at 5 µM
# [27] = measured here: with BGB IC20, at 0.5 µM
# [28] = measured here: with BGB IC20, at 5 µM
# [29] = measured here: with cisplatin IC20, at 0.5 µM
# [30] = measured here: with cisplatin IC20, at 5 µM
compound,measurement,setting,value
O=c1cc(-c2ccc(O)cc2)[nH]c(=S)[nH]1,inhibition,[1]; [16],85.3% (active)
same,inhibition,[1]; [17],-1.36%
same,inhibition,[1]; [18],-7.24%
same,inhibition,[1]; [19],-1.51%
same,inhibition,[1]; [20],79.3%
same,inhibition,[1]; [21],3.08%
same,inhibition,"[2]; BGB combo, at 5 µM",-16.4%
same,inhibition,[2]; at 0.5 µM,-17.1% (inactive)
same,inhibition,"[2]; cisplatin combo, at 5 µM",-30.3%
same,inhibition,[2]; [22],-22.1%
same,inhibition,[2]; [23],-12.8%
same,inhibition,"[2]; single agent, at 5 µM",-27.7%
same,inhibition,"[3]; BGB IC20 combo, at 0.005 µM",-9.88%
same,inhibition,"[3]; BGB IC40 combo, at 0.005 µM",-25.6%
same,inhibition,"[3]; BGB IC40 combo, at 0.05 µM",-24.8%
same,inhibition,[3]; at 0.5 µM,-27.2% (inactive)
same,inhibition,"[3]; cisplatin combo, at 0.05 µM",-31.2%
same,inhibition,"[3]; cisplatin combo, at 0.5 µM",-50.4%
same,inhibition,"[3]; cisplatin combo, at 5 µM",-7.23%
same,inhibition,[3]; [24],-15.4%
same,inhibition,[4]; at 0.5 µM,-1.38% (inactive)
same,inhibition,[4]; [19],-3.87%
same,inhibition,[4]; [25],-24.1%
same,inhibition,[4]; [26],1.81%
same,inhibition,[5]; at 0.5 µM,-22.5% (inactive)
same,inhibition,[5]; [27],-21.9%
same,inhibition,[5]; [28],-6.6%
same,inhibition,[5]; [29],-20.1%
same,inhibition,[5]; [30],14%
same,inhibition,"[5]; single agent, at 5 µM",-1.02%
same,inhibition,[6]; at 0.5 µM,-53% (inactive)
same,inhibition,"[6]; measured here: combination with BGB at IC20, at 0.5 µM",-28.7%
same,inhibition,"[6]; measured here: combination with cisplatin at IC20, at 0.5 µM",-91.5%
same,inhibition,[7]; at 0.5 µM,-13.4% (inactive)
same,inhibition,"[7]; measured here: combo with BGB at IC20, at 0.5 µM",-10.4%
same,inhibition,"[7]; measured here: combo with cisplatin at IC20, at 0.5 µM",-24.5%
same,inhibition,[8]; at 0.5 µM,-11.6% (inactive)
same,inhibition,"[8]; measured here: inhibition with BGB combination, at 0.05 µM",-5.24%
same,inhibition,"[8]; measured here: inhibition with cisplatin combination, at 0.05 µM",-19.2%
same,inhibition,[9]; at 0.5 µM,-8.7% (inactive)
same,inhibition,[9]; [25],-16.1%
same,inhibition,[9]; [26],-5.06%
same,inhibition,[10]; at 0.5 µM,-9.32% (inactive)
same,inhibition,"[10]; measured here: BGB combination, at 0.5 µM",-13.5%
same,inhibition,"[10]; measured here: BGB combination, at 5 µM",-8.05%
same,inhibition,"[10]; measured here: cisplatin combination, at 0.5 µM",-15.9%
same,inhibition,"[10]; measured here: cisplatin combination, at 5 µM",-5.07%
same,inhibition,"[11]; BGB combination, concentration series, at 5 µM",-21.3%
same,inhibition,[11]; at 0.5 µM,-19.2% (inactive)
same,inhibition,"[11]; cisplatin combination, concentration series, at 5 µM",2.65%
same,inhibition,[12]; at 0.5 µM,-9.33% (inactive)
same,inhibition,"[12]; measured here: combo with BGB IC20, at 0.5 µM",-17.6%
same,inhibition,"[12]; measured here: combo with cisplatin IC20, at 0.5 µM",-15.4%
same,inhibition,[13]; at 0.5 µM,6.07% (inactive)
same,inhibition,"[13]; cisplatin combination, at 0.5 µM",-1.5%
same,inhibition,"[13]; cisplatin combination, at 5 µM",-121%
same,inhibition,"[13]; measured here: BGB IC40 combination 0.05 uM, at 0.05 µM",27.5%
same,inhibition,"[13]; single agent, at 5 µM",15.9%
same,inhibition,[14]; at 0.5 µM,-1.5% (inactive)
same,inhibition,"[14]; cisplatin combo, at 5 µM",-3.95%
same,inhibition,"[14]; measured here: BGB IC40 combination, at 0.05 µM",-13.5%
same,inhibition,[14]; [25],-10.5%
same,inhibition,"[14]; single agent, at 5 µM",21.7%
same,inhibition,[15]; at 0.5 µM,-18.8% (inactive)
same,inhibition,[15]; [22],-19.4%
same,inhibition,[15]; [23],-20.3%
same,inhibition,"[15]; single agent, at 0.05 µM",0.873%
same,inhibition,"[15]; single agent, at 5 µM",-68.2%
CCCCCCCCCC(=O)N[C@@H](Cc1c[nH]c2ccccc12)C(=O)N[C@@H](CC(N)=O)C(=O)N[C@@H](CC(=O)O)C(=O)NC1C(=O)NCC(=O)N[C@@H](CCCN)C(=O)N[C@@H](CC(=O)O)C(=O)N[C@H](C)C(=O)N[C@@H](CC(=O)O)C(=O)NCC(=O)N[C@H](CO)C(=O)N[C@@H](C(C)CC(=O)O)C(=O)N[C@@H](CC(=O)c2ccccc2N)C(=O)OC1C (stereo partly drawn),inhibition,[1]; [16],-27.6% (inactive) and -32.6% (inactive)
same,inhibition,[1]; [17],1.22% and 8.36%
same,inhibition,[1]; [18],-33.3% and -6.15%
same,inhibition,[1]; [19],-27.1% and -21.6%
same,inhibition,[1]; [20],-42.5% and -64.3%
same,inhibition,[1]; [21],-23.7% and -0.57%
same,inhibition,"[2]; BGB combo, at 5 µM",-9.1% and -17.9%
same,inhibition,[2]; at 0.5 µM,-7.65% (inactive) and -14% (inactive)
same,inhibition,"[2]; cisplatin combo, at 5 µM",17.9% and -21%
same,inhibition,[2]; [22],-19% and -14.2%
same,inhibition,[2]; [23],5.61% and -17.4%
same,inhibition,"[2]; single agent, at 5 µM",5.14% and 4.37%
same,inhibition,"[3]; BGB IC20 combo, at 0.005 µM",-14.8% and 0.272%
same,inhibition,"[3]; BGB IC40 combo, at 0.005 µM",-10.2% and -12.9%
same,inhibition,"[3]; BGB IC40 combo, at 0.05 µM",-9.03% and -26.8%
same,inhibition,[3]; at 0.5 µM,-38.5% (inactive) and -18.4% (inactive)
same,inhibition,"[3]; cisplatin combo, at 0.05 µM",-12.1% and -31.4%
same,inhibition,"[3]; cisplatin combo, at 0.5 µM",-42.4% and -16.6%
same,inhibition,"[3]; cisplatin combo, at 5 µM",-27.4% and -22.6%
same,inhibition,[3]; [24],-18.7% and 2.31%
same,inhibition,[4]; at 0.5 µM,-6.57% (inactive) and -6.58% (inactive)
same,inhibition,[4]; [19],-2.79% and -15.2%
same,inhibition,[4]; [25],7.06% and -22.9%
same,inhibition,[4]; [26],-14.1% and 4.93%
same,inhibition,[5]; at 0.5 µM,-0.19% (inactive) and -22.1% (inactive)
same,inhibition,[5]; [27],1.21% and -18.4%
same,inhibition,[5]; [28],41% and -9.81%
same,inhibition,[5]; [29],-11.7% and -35.1%
same,inhibition,[5]; [30],-35% and -23.5%
same,inhibition,"[5]; single agent, at 5 µM",-14.9% and -5.13%

# Reference: PubChem BioAssay
